# Inconclusive results are not listed. The source made the active and inactive calls. The call rests on the fitted dose curve.
# Assay: qHTS assay to identify small molecule agonists or antagonists of the thyroid stimulating hormone receptor (TSHR) signaling pathway - wild type cell line counter screen (AID 1259384)
# Conditions: HEK293 wild type, cAMP HTRF counter-screen, stronger effect = higher value; series mostly up to 92.4 µM
# Description: U.S. Tox21 Program National Center for Advancing Translational Sciences [NCATS] NIH Chemical Genomics Center [NCGC] U.S. Environmental Protection Agency [EPA] National Institutes of Environmental Health Sciences [NIEHS] National Toxicology Program [NTP] U.S. Food and Drug Administration [FDA] Tox21 Assay Overview: TSHR is the receptor for thyrotropin (thyroid stimulating hormone or TSH), a member of the glycoprotein hormone family. TSH is released by the anterior pituitary gland and is the main regulator of thyroid gland growth and development. Upon binding circulating thyrotropin, a G-protein signal cascade activates adenylyl cyclase and […] cAMP concentration is increased. cAMP is a key second messenger involved extensively in cellular signal transduction pathways associated with the majority of G-protein coupled receptors (GPCRs). The activation of these GPCRs by neurotransmitters, lipids, nucleotides, peptides and hormones results in the activation or the inhibition of plasma membrane-bound adenylate cyclase through heterotrimeric G-proteins. A cell-based TSHR-Hek293 assay can be used to identify TSHR agonists. To eliminate the false positive compounds identified from screening a cell-based TSHR-Hek293 cell line, cAMP assay in a wild type Hek293 cells was used as a counter screening.
# Tox21 Assay Protocol Summary: Hek293 cells (wild type) were dispensed at 800 cells/4 uL/well in 1536-well white plates using a Multidrop dispenser. After the assay plates were incubated at a 37 C/5% CO2 incubator for 18 hrs, 23 nL of compounds dissolved in DMSO, positive controls or DMSO only was transferred to the assay plate by a pin tool, followed by 1 ul medium containing Ro20-1724. After 30 min of incubation at room temperature, 2.5 ul/well of cAMP-d2 and 2.5 ul/well of anti-cAMP-cryptate were added respectively into the assay plates using a Flying Reagent Dispenser. The plates were incubated at room temperature for 1 hr. The fluorescence intensity in the plates was measured using an Envision plate reader. Each test compound was measured at 15 concentrations and in triplicates.
# On the % scale 0 is the no-effect control and ±100 the full control effect.
Compound,outcome,cAMP activity change
Cc1ccc(NC(N)=O)cc1,inactive,
CC(C)OCCO,inactive,
CN1CCN(C(=O)C2CCCCC2)CC1,inactive,
CCOC(=O)CC,inactive,
C/C=C(\C)C(=O)OC/C=C(\C)CCC=C(C)C,inactive,
CC(C)(C)C(=O)CCc1ccc(Cl)cc1,inactive,
COc1cc(NS(=O)(=O)c2ccc(N)cc2)ncn1,inactive,
O=C1CC2(CCCC2)CC(=O)N1CCNCC1COc2ccccc2O1 (stereo not given),inactive,
c1cc2ccc3ccc4ccc5cccc6c(c1)c2c3c4c56,,5.35% [at 3.27 µM] (inactive)
CC(O)C(CO)C(C)O (stereo not given),inactive,
Cc1cc(C)c(N)c(Cl)c1,inactive,
C/C=C(\C)C=O,inactive,
N=C(N)S(=O)O,inactive,
CCCCNCC,inactive,
O=CN1CCCCC1,inactive,
CCCC(=O)OC,inactive,
CC(C)(C)c1ccc(C(=O)CCCCl)cc1,inactive,
CCc1ncc(C)[nH]1,inactive,
CCCCN=C(N)N=C(N)N,inactive,
CCCCc1ccc(Cl)cc1,inactive,

Compound,outcome,cAMP activity change
CC/C=C\CCCCCCCCCCOC(C)=O,inactive,
Cc1ccc(OC(=O)CC(C)C)cc1,inactive,
COc1cc(C(=O)NC2CCCNC2)cc(OC)c1OC (stereo not given),inactive,
CCNC(=O)C(C)OC(=O)Nc1ccccc1 (stereo not given),inactive,
Cc1cc(O)c(Cl)cc1C,inactive,
CCCC(=O)C(CC)Sc1ccoc1C (stereo not given),inactive,
CN(C)c1ccncc1,inactive,
C=CCN1CCc2nc(N)sc2CC1,inactive,
CN(C)CCc1c[nH]c2ccc(CS(=O)(=O)N3CCCC3)cc12,inactive,
N=C(N)N1CCc2ccccc2C1,,4.39% [at 8.39 µM] (inactive)
COc1ccccc1N1CCN(CC(O)COc2cc(OC)c(OC)c(OC)c2)CC1 (stereo not given),inactive,
O=C1c2ccccc2C(=O)N1CO,inactive,
NC(=O)CC[C@@H](N)C(=O)O,inactive,
C=COCCCCO,inactive,
CC(C)(C)C(=O)CC(=O)C(C)(C)C,inactive,
CC[C@@]1(c2ccccc2)NC(=O)N(C)C1=O,inactive,
CC(=O)O[C@@H]1CC2C3CCc4cc(OC(=O)c5ccccc5)ccc4C3CCC2(C)[C@H]1OC(C)=O (stereo not given in full),inactive,
CNCCc1ccccn1,inactive,
CC(CC(=O)Cl)CC(C)(C)C (stereo not given),inactive,
CCCCCCCCCCCCCCCCN(C)C,,-1.46% [at 8.39 µM] (inactive)

# Source: PubChem BioAssay (Tox21)
